TGFb inhibitor – qHTS for Inhibitors of TGF-b. HepG2 CAGA-GFP TGF-b/SMAD3 reporter, GFP fluorescence, 18 h; TGF-beta stimulated, 500 pg/mL final. 1.2% of 410,000 active. Potency, µM (doses to about 46.1 µM), for inactives: at the top dose activity, negative = inhibition, most hits filed as inhibitors. AID 588855, 2011; note: potency is the fitted concentration of half-maximal effect; % is set by controls: 0 for no effect and ±100 for the full control effect; nearly all actives have a fitted effect of over 65% in size
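HEPG2 CAGA-GFP cells (1000/well, DMEM with 1% FBS) were pre-incubated 2 h at 37 degrees C, given compound by pin tool, then stimulated with TGF-beta at 500 pg/mL final for 18 h before per-cell GFP fluorescence imaging.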
TDP1 cell noCPT – qHTS for Inhibitors of human tyrosyl-DNA phosphodiesterase 1 (TDP1): qHTS in cells in absence of CPT | Potency, µM (series often up to 46.2 µM), for the others: top-dose activity change, negative = growth inhibition, hits mostly inhibitors | AID 686978, 2013 | DT40 Tdp1-/- hTDP1 cells, no CPT, ATP luminescence, 48 h | 15% of 420,000 active; note: potency is the fitted concentration of half-maximal effect; % is set by controls: 0 for no effect and ±100 for the full control effect; nearly all actives have a fitted effect of over 55% in size
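Seeded 400 DT40-hTDP1 cells/well (vehicle DMSO, no 20 nM CPT); pinned compounds; ≥48 hr at 37 °C; CellTiter-Glo luminescence as viability measure.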
TDP1 cell CPT – qHTS for Inhibitors of human tyrosyl-DNA phosphodiesterase 1 (TDP1): qHTS in cells in presence of CPT | chicken DT40 Tdp1-/-;hTDP1 cells + 20 nM CPT, ATP luminescence, 48 h | Potency, µM (titrated, usually from 46.2 µM), inactives show at the top dose activity change, negative = growth inhibition, actives largely listed as inhibitors | 12% of 420,000 active | AID 686979, 2013; note: potency is the fitted concentration of half-maximal effect; % is set by controls: 0 for no effect and ±100 for the full control effect; nearly all actives have a fitted effect of over 55% in size
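Cell growth measured by CellTiter-Glo luminescence after a minimum 48 h, 37 C compound exposure with 20 nM CPT in Tdp1-knockout DT40 cells stably expressing hTDP1, seeded 400/well; qHTS titration format.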
IL-1B inflam inh – qHTS for Inhibitors of Inflammasome Signaling: IL-1-beta AlphaLISA Primary Screen; activity change, % at 57.5 µM; THP-1 LPS/ATP IL-1B secretion, AlphaLISA, 16 h; active compounds read low; AID 743279, 2014; 4.7% of 360,000 active; in the data active = activity change below about -50%; inconclusive = mostly about -30% to -49%; note: % is set by controls: 0 for no effect and ±100 for the full control effect
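THP-1 cells pretreated 1 hr with compounds (up to 57.5 uM final), then stimulated with LPS (250 ng/mL final) plus ATP (1.25 mM final); secreted IL-1B measured by AlphaLISA after 16 hr, decreased signal indicating inhibition.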
HepG2 viability – qHTS for Inhibitors of TGF-b: Cytotox Counterscreen; HepG2 CAGA-GFP viability, ATP luminescence, 18 h; Potency, µM (top dose mostly 46.1 µM), for inactives: at the top dose activity change, negative = cytotoxicity, actives largely listed as cytotoxic; 0.76% of 410,000 active; AID 588856, 2011; note: potency is the fitted concentration of half-maximal effect
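HepG2 CAGA-GFP cells (1000/well, DMEM with 1% FBS) received compound, then TGF-beta at 500 pg/mL final, and were incubated 18 hours at 37 degrees C. Viability was read by CellTiter-Glo luminescence. Media-only wells were set as complete cell-killing and DMSO as no toxicity.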
TDP1 block – qHTS Assay for Inhibitors of Tyrosyl-DNA Phosphodiesterase (TDP1); recombinant TDP1, AlphaScreen DNA substrate cleavage; Tyrosyl-DNA phosphodiesterase 1 (Homo sapiens), Q9NUW8; 0.28% of 350,000 active; Potency, µM (highest dose often 130 µM), inactives show at the top dose activity change, negative = inhibition, most hits filed as inhibitors; note: potency is the fitted concentration of half-maximal effect; % is set by controls: 0 for no effect and ±100 for the full control effect; nearly all actives have a fitted effect of over 40% in size
Target sequence (Q9NUW8 whole entry, looked up): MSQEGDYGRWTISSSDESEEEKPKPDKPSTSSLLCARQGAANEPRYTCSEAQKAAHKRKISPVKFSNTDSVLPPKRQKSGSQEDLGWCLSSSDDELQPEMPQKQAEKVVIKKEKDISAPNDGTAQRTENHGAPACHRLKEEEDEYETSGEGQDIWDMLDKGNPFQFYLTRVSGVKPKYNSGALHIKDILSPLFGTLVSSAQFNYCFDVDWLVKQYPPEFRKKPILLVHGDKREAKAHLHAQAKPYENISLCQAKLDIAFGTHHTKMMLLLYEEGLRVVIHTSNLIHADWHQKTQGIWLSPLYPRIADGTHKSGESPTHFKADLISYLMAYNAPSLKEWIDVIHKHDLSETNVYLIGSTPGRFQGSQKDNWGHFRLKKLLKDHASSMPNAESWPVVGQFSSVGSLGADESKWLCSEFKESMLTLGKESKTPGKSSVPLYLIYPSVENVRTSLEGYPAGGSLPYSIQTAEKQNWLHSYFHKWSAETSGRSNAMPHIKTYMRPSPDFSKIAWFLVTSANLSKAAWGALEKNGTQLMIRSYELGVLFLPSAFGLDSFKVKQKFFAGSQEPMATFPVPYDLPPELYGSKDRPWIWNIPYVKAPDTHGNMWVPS
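Steps: enzyme plus compound, 15 min RT; add biotin/phosphotyrosine-FITC oligonucleotide (15 nM final), react 5 min; add donor/acceptor beads (10 ug/ml final), 10 min; read AlphaScreen. Tdp1 at 1 nM final.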
An asterisk follows results filed as active; i = inactive; ? = inconclusive; nt = not tested or not shown; [ ] = another dose, or the depositor's remark. In the library only some 18% were active in any assay of this set; here they are far more common. Unless noted, calls come from the whole dose curve; as a rule, active = well fitted curve in the direction sought with a large enough effect; inconclusive = small, poorly fitted or top-dose-only effect, or another doubt; inactive = no such curve, though single readings can be large; an effect the other way counts as inactive or inconclusive.

SMILES	TGFb inhibitor	TDP1 cell noCPT	TDP1 cell CPT	IL-1B inflam inh	HepG2 viability	TDP1 block
COc1ccc2cc(C(=O)C3CCCN(C(=O)c4cccnc4)C3)ccc2c1 (configuration not stated)	-27.2%	?	?	-29.7	-8.3%	5.7%
CC(C)c1ccc(NC(=O)CSc2nnc(-c3ccccc3)n2C)cc1	7.7%	-11.2%	-15.2%	nt	10.1%	nt
COc1cc(/C=N/NC(=O)COc2cc(C)cc(C)c2)ccc1OS(=O)(=O)c1ccc(C)cc1	?	6.51µM*	16.4µM*	3.0	-27.1%	0.0%
CC(C)(C)c1cc2nc(NCCOc3ccccc3)ccn2n1	10.6%	?	?	9.7	-16.7%	nt
COc1ccc(NC(=S)Nc2ncccc2C)c(OC)c1	?	?	-24.6%	-77.8*	-23.7%	10.3%
O=S(=O)(c1ccccc1)c1nnn2c1nc(NCc1ccc(F)cc1)c1sccc12	3.5%	-0.9%	11.2%	nt	-1.9%	5.1%
C[C@@H](CN1C(=O)C(=O)NC[C@@H]1Cc1ccc(O)cc1)NC(=O)Cc1ccccc1	-17.8%	-16.3%	-11.8%	17.7	-27.4%	nt
COc1ccc2nc(N(Cc3cccnc3)C(=O)c3ccc4c(c3)OCCO4)sc2c1	-17.5%	?	-29.2%	nt	-3.6%	2.7%
COC(=O)[C@]1(C)N[C@H](c2ccc(-c3cccc(Cl)c3)cc2)[C@@H]2C(=O)N(C)C(=O)[C@@H]21	1.4%	?	?	-23.8	-2.0%	-10.0%
COc1ccc(NC(=O)CSc2nc3n[nH]c(C)c3c(=N)n2-c2ccc(Cl)c(C)c2)cc1OC	?	?	-15.9%	-18.7	-84.6%	-7.4%
O=C(N/N=C/c1cc([N+](=O)[O-])ccc1O)c1ccc(COc2ccc3c(c2)CCC3)o1	4.47µM*	3.26µM*	2.59µM*	119.1	-49.1%	?
COC1C(OC(=O)/C=C/C=C/C=C/C=C/C(=O)O)CCC2(CO2)C1C1(C)OC1CC=C(C)C (configuration not stated)	nt	nt	nt	nt	nt	-6.4%
CN(C)CCCCOc1ccc(F)cc1	-44.7%	?	1.2%	-5.4	-32.2%	-5.3%
CC(C)(CNC(=O)c1sc2cc(Cl)ccc2c1Cl)N1CCOCC1	-15.2%	16.4µM*	16.4µM*	?	-27.1%	nt
Cc1ccc2cc(C)c(SCC(=O)Nc3ccc(S(=O)(=O)N4CCCC4)cc3)nc2c1	0.5%	?	?	-13.9	-2.9%	nt
CCOCCCNC(=O)C(c1ccc(C)cc1)N(Cc1ccc2c(c1)OCO2)C(=O)c1ccccc1O (configuration not stated)	-10.8%	16.4µM*	23.1µM*	nt	-4.9%	8.8%
Cc1nc(SCC(=O)NCc2ccco2)[nH]c(=O)c1C	-0.9%	-20.2%	23.1µM*	38.5	-2.6%	-3.1%
COc1ccc(-c2cn3c(n2)sc2cc(C(=O)Nc4ccc(C)c(Cl)c4)ccc23)cc1	-1.8%	4.7%	-1.6%	nt	-4.7%	-1.3%
O=C(c1ccc2c(c1)OCO2)C1CCCN(Cc2cn[nH]c2-c2cccc(F)c2)C1 (configuration not stated)	-18.9%	?	?	-92.3*	-8.0%	-2.4%
